# MARV entry inh – inhibitors of Marburg virus binding or cell entry | Potency, µM (top dose mostly 37.8 µM), without a hit: at the highest dose activity change, negative = inhibition, actives largely listed as inhibitors | hit rate 1.8% among 300,000 | Marburg virus pseudotyped entry inhibition, cell reporter; calls by dose curve; tested in HEK293 cells; further: potency means the concentration at half of the fitted maximal effect; on the % scale 0 is the no-effect control and ±100 the full control effect
# Cycloheximide cs – counter-screen hit for Shiga toxin inhibitors, cycloheximide. cell reporter, cycloheximide protein synthesis inhibition counterscreen. max response, %. hit rate 12% among 300,000; in the data active means max response mostly above about 13%, no sharp cut-off; inactive means mostly below about 14%; further: read at 38.3 µM for the half of the compounds with a filed dose; 0% is about no effect
# LASV entry inh – inhibitors of Lassa virus binding or cell entry; Lassa virus pseudotype entry inhibition, cell reporter; Potency, µM (doses to about 37.9 µM), without a hit: at the highest dose activity change, negative = inhibition, hits mostly inhibitors; hit rate 1.2% among 300,000; calls by dose curve; tested in HEK293 cells; further: potency means the concentration at half of the fitted maximal effect; on the % scale 0 is the no-effect control and ±100 the full control effect; nearly all actives have a fitted effect of over 50% in size
# Pf growth 96h – P. falciparum growth inhibition at 96 hour, primary screen for plastid delayed-death inhibitors; Potency, µM (top dose mostly 28.7 µM), for the others: top-dose activity change, negative = inhibition, actives largely listed as inhibitors; hit rate 6.9% among 320,000; P. falciparum luciferase reporter growth, 96 h; further: potency means the concentration at half of the fitted maximal effect; on the % scale 0 is the no-effect control and ±100 the full control effect
#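 96 h incubation, 37 C, 5% CO2, of luciferase-reporter P. falciparum-infected RBCs (2% hematocrit, 0.05% parasitemia final) with test compounds; endpoint luminescence.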
# Pf growth 48h – inhibits P. falciparum growth in the first generation, 48 h | P. falciparum luciferase growth in erythrocytes, 48 h | Potency, µM (top dose mostly 28.7 µM), without a hit: at the top dose activity change, negative = inhibition, usual class: inhibitors | hit rate 5.9% among 310,000; further: potency means the concentration at half of the fitted maximal effect; on the % scale 0 is the no-effect control and ±100 the full control effect
#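 First compound was added to culture medium, then infected red cells at 0.1% parasitemia and 2% hematocrit (final). After incubation at 37 C under 5% CO2, luciferase detection reagent was dispensed and light output recorded.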
# Shiga inhibitor – inhibitors of Shiga toxin in Vero cells. inhibition, % at 38.7 µM. hit rate 9.2% among 290,000. Vero cells, Shiga toxin protein synthesis inhibition reporter; in the data active means inhibition mostly above about 28%, no sharp cut-off; inactive means mostly below about 43%; further: 0% is about no effect
# The depositor's hits bear a star; i = inactive; ? = inconclusive; nt = no result given; [ ] = remark or other dose. Rows were chosen to be rich in hits. Some 19% of all compounds tested hit in one or more screens of this group. Unless noted, the call rests on the fitted dose curve; in most records, active means well fitted inhibition curve with a large enough effect; inconclusive means small, poorly fitted or top-dose-only effect, or another doubt; inactive means no such curve, though single readings can be large or run the other way.
SMILES,MARV entry inh,Cycloheximide cs,LASV entry inh,Pf growth 96h,Pf growth 48h,Shiga inhibitor
CCNC(=O)CP(=O)(c1ccccc1)c1ccccc1,22%,1,7%,8.3µM*,-2%,26
CCS(=O)(=O)N1Cc2ccccc2CC1C(=O)Nc1nnc(SCc2c(Cl)cccc2Cl)s1 (stereo unspecified),?,-1,25%,?,?,-4
CS(=O)(=O)NC(=O)CCC/C=C\C[C@H]1C(=O)C[C@@H](O)[C@@H]1/C=C/[C@@H](O)COc1ccccc1,nt,-7,nt,nt,nt,-13
CC(=O)c1sc(NS(=O)(=O)c2ccc(C)cc2)nc1C,?,-2,?,-10%,14%,23
Cc1nn(-c2ccccc2)c(Cl)c1C(=O)NC1CCCCC1,-2%[46.1 µM],15*,-13%,93%,-20%,8
CC(C)CC(=O)Nc1c2c(nn1-c1ccc(F)cc1)CSC2,?,-2,19%,-2%,12%,10
C/C(=N\Nc1ccccn1)c1ccc(C(C)C)cc1,?,47*,28%,?,?,104*
O=C(/C=C/NCc1cccnc1)c1ccc(-c2ccccc2)cc1,?,33*,?,0%,22%,91*
CCN(CC)CCCNc1oc(-c2ccccc2[N+](=O)[O-])nc1C#N,nt,11,nt,2.6µM*,?,15
O=C(COC(=O)c1ccccc1)NCc1cccs1,23%,11,9%,20%,23%,41
CC(C)(C)c1ccc(OCC(=O)N(Cc2ccco2)Cc2ccccc2F)cc1,?,nt,-14%[46.1 µM],nt,nt,nt
Cc1noc(C)c1COc1cccc(C(=O)OC(C)C#N)c1 (stereo unspecified),-9%[46.1 µM],-1,-14%,42%,?,7
COc1cc(OC)cc(Oc2ccc(S(=O)(=O)N3CCCCC3)cc2[N+](=O)[O-])c1,?,-5,?,?,8.3µM*,2
CCOc1ccc(N2C(=O)CS/C2=C(\C(Cl)=C(Cl)Cl)[N+](=O)[O-])cc1,27%,-3,?,-3%,nt,-6
COc1ccc(NC(=O)NC(C(F)(F)F)C(F)(F)F)cc1,7%,1,-12%,nt,7%,-12
Cc1ccc(-n2c(C(C)C)nc3oc4ccccc4c(=O)c3c2=O)cc1,nt,29*,nt,69%,64%,63*
CCCCOc1ccc(-c2c(C#N)c(N)[nH]c(=S)c2C#N)cc1,nt,-3,nt,-12%,-6%,-16
COc1cc2nc(/C=C/c3ccc(N(C)C)cc3)sc2cc1SC,8%,-2,?,?,?,3
O=C(NCc1csc(-c2ccccc2)n1)c1cc(F)cc2c1OCOC2,1%[46.1 µM],45*,?,55%,64%,83*
CC(C)(C)c1ccc(S(=O)(=O)NCC2CCCO2)cc1 (stereo unspecified),nt,-5,nt,-26%,12%,nt
Cc1cccc(NC(=O)C(=O)NCC2CCCO2)c1 (stereo unspecified),0%,43*,-17%,10%,143%,51*
COc1cc2c(cc1OC)C(C(=O)O)C(c1cc(Br)c(O)c(OC)c1)N(C)C2=O (stereo unspecified),3%,-5,6%,0%,14%,-7
COc1ccc(CCn2c(C)nc3ccccc3c2=O)cc1OC,nt,24,nt,-22%,?,34
CC(=O)Nc1ccccc1-c1nnn(CC(=O)Nc2ccc3c(c2)OCCO3)n1,-5%[46.1 µM],24*,1%,26%,3%,45
O=C(Nc1ccc(NC(=O)C2CC2)nc1)c1ccccn1,?,18*,?,48%,96%,62*
SMILES,MARV entry inh,Cycloheximide cs,LASV entry inh,Pf growth 96h,Pf growth 48h,Shiga inhibitor
COc1ccc(OC)c(S(=O)(=O)N2CCN(c3ccc(F)cc3)CC2)c1,nt,0,nt,0%,-11%,-10
CCC(=O)Nc1ccc(N2CCN(Cc3ccccc3F)CC2)cc1,25%,-3,14%,9.3µM*,?,-11
CCC(=O)OCC(=O)[C@@]1(OC(=O)CC)[C@H](C)C[C@@H]2[C@@H]3[C@H]([C@@H](O)C[C@@]21C)[C@]1(C)C=CC(=O)C=C1C[C@@H]3Cl,nt,nt,nt,4.1µM*,2.6µM*,nt
O=c1cc(CSc2nnc(C3CC3)n2Cc2ccccc2)nc2sccn12,-8%,13,-2%,-16%,-15%,19
COC(=O)C1=C(NC(=O)c2ccccc2C)CCS1,nt,-3,nt,6%,8%,25
Fc1ccc(SCCc2ccccn2)cc1,0%[46.1 µM],52*,0%,0%,27%,72*
CC(=O)N1N=C(c2cccc(NS(C)(=O)=O)c2)CC1c1ccc2c(c1)OCO2 (stereo unspecified),nt,13*,nt,-87%,26%,42
Cc1c(NC=C(C#N)C#N)c(=O)n(-c2ccccc2)n1C,2%[46.1 µM],-4,?,-1%,0%,-7
COCCNC(=O)c1cccc(OC2CCN(Cc3cccc(C(C)=O)c3)CC2)c1,nt,1,nt,0%,-10%,4
Cc1cc(C)nc(NC(=NCCc2c[nH]c3ccccc23)NC(=O)Nc2ccccc2)n1,15µM*,-3,?,4.7µM*,5.2µM*,-6
O=C(NCc1ccc(F)cc1)c1cc(-c2ccco2)on1,8%,20*,?,nt,32%,44
CCCC1O[C@@H]2C[C@H]3[C@@H]4CCC5=CC(=O)C=C[C@]5(C)C4[C@@H](O)C[C@]3(C)[C@]2(C(=O)CO)O1 (stereo partly specified),3.2µM*,nt,nt,nt,nt,nt
Cc1c(C(C)(C)C)sc(=NC(=O)c2ccccc2O)n1C,?,38*,10%[46.1 µM],?,86%,82*
CCOc1cc(/C=N/NC(=O)CSc2nncn2C)ccc1OCc1ccccc1,-12%,-3,4%,?,-18%,16
COc1ccc(NC(=O)NNC(=O)COc2ccc3ccccc3c2)cc1,-6%,-3,20%,-31%,17%,-15
O=C(Nc1cccc(Cl)c1)Nc1cc(S(=O)(=O)N2CCCCC2)ccc1Cl,4µM*,7,?,2.9µM*,?,-12
O=C(NNC(=O)c1cccs1)c1ccccc1,nt,28*,nt,3%,68%,53*
Cc1ccc2nc(NC(=O)COC(=O)c3ccc(Br)o3)sc2c1,27%,23*,?,1.2µM*,19%,133*
COc1ccc(NC(=S)N2CCN(C(c3ccccc3)c3ccccc3)CC2)c(OC)c1,?,0,?,72%,5.2µM*,-5
COc1cc(S(=O)(=O)Nc2ccc(C)cc2)ccc1NC(=O)c1ccncc1,?,-3,2%,13%,-14%,-1
COc1cccc(NC(=O)CN(c2cccc(F)c2)S(C)(=O)=O)c1,17%,-2,-7%,nt,21%,-4
COCCn1c(=NC(=O)c2cccs2)sc2cc(NC(C)=O)ccc21,-13%,-4,-2%,55%,4%,-6
CCN1/C(=C/c2ccc3cc(C)ccc3[n+]2CC)Sc2cc(C)c(C)cc21,?,-1,2µM*,2%,2.1µM*,-4
N#CCSc1ncnc2ccccc12,nt,1,nt,-26%,-13%,-4

# Bioassay records deposited in PubChem BioAssay by National Center for Advancing Translational Sciences (NCATS).
